Dicer processing – blocks human Dicer maturation of pre-miR-21 | z-score at 25 µM | cat-ELCCA pre-miR-21 Dicer processing, chemiluminescence; active compounds read high | 6% of 47,000 active | Q9UPY3; in the data active means z-score above about 3, passing the limit was not always enough;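 further: plate controls were vehicle for no effect and no enzyme for full effect; higher signal means more uncleaved substrate so more Dicer inhibition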
Target sequence (Q9UPY3 whole entry, looked up): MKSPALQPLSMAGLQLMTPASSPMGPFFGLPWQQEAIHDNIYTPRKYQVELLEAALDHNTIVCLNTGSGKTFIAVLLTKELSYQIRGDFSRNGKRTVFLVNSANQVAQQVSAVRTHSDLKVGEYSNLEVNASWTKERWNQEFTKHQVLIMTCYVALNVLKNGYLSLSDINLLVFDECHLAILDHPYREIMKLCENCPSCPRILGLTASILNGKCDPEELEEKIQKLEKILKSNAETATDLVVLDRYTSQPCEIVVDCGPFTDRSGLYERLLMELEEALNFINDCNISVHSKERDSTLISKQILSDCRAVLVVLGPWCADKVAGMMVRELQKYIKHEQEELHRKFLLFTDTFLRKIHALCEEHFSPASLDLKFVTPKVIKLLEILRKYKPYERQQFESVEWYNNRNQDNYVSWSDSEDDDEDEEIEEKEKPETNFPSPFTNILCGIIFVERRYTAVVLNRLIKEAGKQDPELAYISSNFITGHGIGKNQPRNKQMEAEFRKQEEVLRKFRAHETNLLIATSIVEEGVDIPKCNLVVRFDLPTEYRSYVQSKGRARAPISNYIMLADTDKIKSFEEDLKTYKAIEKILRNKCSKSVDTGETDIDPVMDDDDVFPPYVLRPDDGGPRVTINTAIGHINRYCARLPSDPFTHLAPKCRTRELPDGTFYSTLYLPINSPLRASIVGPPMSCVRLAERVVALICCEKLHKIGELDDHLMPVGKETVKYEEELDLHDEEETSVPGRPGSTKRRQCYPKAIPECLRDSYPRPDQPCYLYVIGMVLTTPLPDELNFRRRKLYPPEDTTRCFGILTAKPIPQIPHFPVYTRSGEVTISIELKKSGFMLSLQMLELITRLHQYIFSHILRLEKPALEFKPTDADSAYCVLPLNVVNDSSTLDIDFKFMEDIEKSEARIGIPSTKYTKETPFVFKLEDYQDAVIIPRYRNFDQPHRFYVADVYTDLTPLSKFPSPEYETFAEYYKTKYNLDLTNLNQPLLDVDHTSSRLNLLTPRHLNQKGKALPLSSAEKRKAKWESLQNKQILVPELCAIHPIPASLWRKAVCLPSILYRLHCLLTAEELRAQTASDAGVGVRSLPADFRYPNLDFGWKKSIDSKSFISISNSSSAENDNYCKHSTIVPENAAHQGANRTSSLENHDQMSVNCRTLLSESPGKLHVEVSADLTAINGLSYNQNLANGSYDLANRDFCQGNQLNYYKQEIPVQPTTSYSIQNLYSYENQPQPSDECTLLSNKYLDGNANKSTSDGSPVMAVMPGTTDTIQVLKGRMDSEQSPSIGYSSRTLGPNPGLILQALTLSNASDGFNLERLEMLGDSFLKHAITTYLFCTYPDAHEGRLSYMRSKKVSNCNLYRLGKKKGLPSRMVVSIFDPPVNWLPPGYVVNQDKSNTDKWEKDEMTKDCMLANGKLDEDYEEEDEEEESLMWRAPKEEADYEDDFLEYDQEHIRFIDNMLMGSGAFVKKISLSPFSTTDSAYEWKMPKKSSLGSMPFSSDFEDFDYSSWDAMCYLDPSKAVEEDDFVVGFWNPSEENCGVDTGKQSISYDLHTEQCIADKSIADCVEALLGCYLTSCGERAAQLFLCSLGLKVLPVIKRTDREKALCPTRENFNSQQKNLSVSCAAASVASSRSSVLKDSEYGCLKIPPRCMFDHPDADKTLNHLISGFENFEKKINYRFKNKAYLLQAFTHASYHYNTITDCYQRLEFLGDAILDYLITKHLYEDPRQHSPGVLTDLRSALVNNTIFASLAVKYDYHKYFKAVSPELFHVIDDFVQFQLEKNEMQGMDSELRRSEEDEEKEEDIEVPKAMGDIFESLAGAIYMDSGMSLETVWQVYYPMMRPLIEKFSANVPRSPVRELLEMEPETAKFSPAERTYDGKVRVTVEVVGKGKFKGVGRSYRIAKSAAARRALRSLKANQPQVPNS
* = called active by the depositor. Many of the other results were omitted from the sample, so hits are more common in it than they were.

SMILES | Dicer processing
N/C(=N\C(=O)N1CCOCC1)c1ccccc1 | -0.12
OC(CNCc1cc2ccccc2s1)C(F)(F)F (centres undefined) | 0.39
O=S(=O)(Nc1ccccc1N1CCCCC1)c1ccc(C(F)(F)F)cc1 | 3.3*
CNC(=O)c1cc(Cl)ccc1Sc1ccccc1COC(C)=O | -1.5
CN(C)/C=C/C=C1\N=C(c2ccccc2)OC1=O | 0.68
CSc1ccc2c(c1)N(CCC1CCCCN1C)c1ccccc1S2 (centres undefined) | -0.51
COCOc1ccc(C(=O)O)cc1OC | -0.83
N#CC1=C2N=C(N)c3ccccc3N2C2=C(C(=O)CC(c3ccccc3)C2)C1c1cccnc1 (centres undefined) | 1.5
Cc1ccc(C2CC(c3cccc(C)c3)n3ncnc3N2)cc1 (centres undefined) | -0.36
CSc1nnc2c(n1)OC(c1ccc(Br)cc1)Nc1ccccc1-2 (centres undefined) | 5.4*
COc1cc2nc(N3CCN(C(=O)c4ccco4)CC3)nc(N)c2cc1OC | 0.19
NNC(=S)Nc1cc(C(F)(F)F)ccc1Cl | 1.9
Cn1c(=O)c2c(nc(NCc3ccc4c(c3)OCO4)n2Cc2ccccc2Br)n(C)c1=O | 2.8
CC(=O)O/N=C(\N)Cc1ccc(-c2csnn2)cc1 | 0.14
CC(=O)c1ccccc1C(=O)c1ccccc1 | -1.2
CN1C(=O)c2cccc3cccc(c23)C1=O | -1.1
Nc1nnc(Sc2cc(-n3cccc3)c(Cl)cc2[N+](=O)[O-])s1 | 1.9
O=C(c1cc(-c2ccccc2)nc2ccccc12)N1CCOCC1 | 1.5
CCOC(=O)C1=C(C)NC2=C(C(=O)CCC2)C1c1cccc(Br)c1 (centres undefined) | -0.86
O=C(O)c1ccc2c(=O)n3c4ccc(Cl)cc4nc3c3ccc(C(=O)O)c1c23 | 0.93
CN1CCN(C(=O)c2cc3n(n2)C(C(F)(F)F)CC(c2ccccc2)N3)CC1 (centres undefined) | 3.2*
Cn1c(-c2ccc(F)cc2)cnc1NCc1cccc(Br)c1 | 2.8
N#Cc1c(=N)nc2oc3ccccc3c3cc(-c4ccccc4)[nH]c1c23 | 0.72
Fc1ccc(CN2C3=NCCN3c3ccccc32)cc1 | 7.4*
CSc1n[nH]c(-c2ccc(C(F)(F)F)cc2)n1 | 3.1
SMILES | Dicer processing
Fc1ccc2c(c1)/C(=N/Nc1ncc(C(F)(F)F)cc1Cl)CCS2 | -0.92
CC(C)(C)OC(=O)NCCNC(=O)Nc1cccc(Cl)c1Cl | -0.14
Cc1csc2sc(-c3ccn[nH]3)c(C)c12 | 3.5*
C/C=C(/C(=C/C)c1ccc(O)cc1)c1ccc(O)cc1 | 0.66
NNC(=O)Cn1c2ccc(F)cc2c2nc3ccccc3nc21 | 1.4
O=C1C2ON(c3ccccc3)C(c3ccncc3)C2C(=O)N1c1cccc(Cl)c1 (centres undefined) | 0.39
O=C(Oc1cccc2cccnc12)c1ccc(Br)cc1 | 4.6*
COC(=O)c1scc(S(=O)(=O)C(C)C)c1-n1cccc1 | -0.87
CCOC(=O)c1cc(-c2ccccc2)sc1NC(=O)CSc1nc2ccccc2s1 | 0.97
O=C(O)CCCNc1ncnc2ccccc12 | -0.76
Cc1cccc(-c2nnc(SCC(=O)c3ccc(Cl)cc3)n2C)c1 | -0.41
O=C(CN1C(=O)c2ccccc2S1(=O)=O)c1ccccc1 | -1.1
Cn1c(=O)[nH]c(=O)c2c1nc(NCc1ccccc1)n2CC(O)c1ccccc1 (centres undefined) | -1.3
O=C(NC(=O)N1CCc2c([nH]c3ccccc23)C1C(F)(F)F)c1ccccc1 (centres undefined) | 7.5*
CCOc1ccc(-n2nc3ccc(N)cc3n2)cc1 | -3.8
O=C(OCCS(=O)(=O)c1ccc([N+](=O)[O-])cn1)c1cccc(Cl)c1 | -0.99
Cc1ccc(C)n1-c1ccc(O)c(C(=O)O)c1 | 33*
O=C(COC(=O)c1ccc(F)c(Cl)c1)c1ccc(Cl)cc1 | 0.91
Cc1ccc(S(=O)(=O)CCSc2sc(C#N)c3c2C(=O)CC(C)(C)C3)cc1 | 0.95
CCOC(=O)c1nnn(Cc2ccccc2)c1N | 1.7
CCOC(=O)c1cnn(-c2ccccc2)c1NC(=O)Nc1cccc(Cl)c1 | -0.56
O=C(O)CCC(=O)c1ccc2c(c1)OCCCO2 | 1.2
O=C(NCc1ccc2c(c1)OCO2)C1CC(c2c(F)cccc2Cl)=NO1 (centres undefined) | 0.2
COc1ccc2c(c1)nnc1nnc(SCC(=O)NN)n12 | 0.52
CCCS(=O)(=O)/C(C#N)=C/Nc1ccccn1 | -0.32
SMILES | Dicer processing
O=C1OC(Nc2ccccc2SCc2ccccc2Cl)c2ccccc21 (centres undefined) | 3.3*
O=C(CN1C(=O)C2CCCCC2C1=O)N1CCN(c2ccc(F)cc2)CC1 (centres undefined) | 6.5*
O=S(=O)(CS(=O)(=O)c1ccccc1Cl)c1ccccc1Cl | -2.3
CCN(CC)CCCNC(=O)c1sc2ccccc2c1Cl | -0.79
CCOC(=O)c1nnn(-c2nonc2N)c1-c1cccc(OCC)c1 | -0.26
CC1CN(c2ccc(Cl)cc2)c2nc3c(c(=O)n(CC(=O)O)c(=O)n3C)n2C1 (centres undefined) | -0.03
Cc1ccc(-c2nnc(Nc3cccc(O)c3)c3ccccc23)cc1S(=O)(=O)N(C)C | 0.46
C(=NC1CCCCCCCCCCC1)c1ccco1 | 0.65
COC(=O)CN1C(=O)NC(c2ccccc2)(C(C)(C)C)C1=O (centres undefined) | 0.4
Nc1ccc2oc(-c3cccc(-c4nc5cc(N)ccc5o4)n3)nc2c1 | -4.8
O=c1oc2ccccc2n1Cc1cccc(Cl)c1 | 0.02
O=C(/C=C1/NCCS1)c1ccc(Cl)cc1 | 3.8*
CC1(C)CC(=O)C2=C(C1)Nc1nonc1NC2c1ccc(Cl)cc1 (centres undefined) | -0.87
CCn1c(/C=C/c2ccc3c(c2)OCO3)nc2ccccc2c1=O | 5.1*
CCSCCOC(=O)C1=C(C)NC2=C(C(=O)CC(c3ccccc3)C2)C1c1cccc(F)c1 (centres undefined) | 3.7*
Nc1ccc(-c2nc3cc(Cl)ccc3o2)cc1 | 3.2*
C[C@H](NS(=O)(=O)c1ccc(F)cc1)C(=O)O | 5.3*
Cc1ccc(C(C)C)c(OCc2nc3c4cnn(-c5ccccc5)c4ncn3n2)c1 | -0.61
CCCNS(=O)(=O)c1ccc(C)c(-c2nnc3c4ccccc4c(C)nn23)c1 | 4.3*
COc1ccc(C2Nn3c(C)nnc3SC2C(=O)N2CCOCC2)cc1Br (centres undefined) | 0.34
Cn1c(=O)c2c(nc(SCC(=O)NC3CCCCC3)n2C)n(C)c1=O | -0.94
Cc1cc(C)c2cc(C(=O)N(C)C3CCN(C)CC3)[nH]c2c1 | 1.4
CC1=C(C(=O)OC(C)C)C(c2ccccn2)n2ncnc2N1 (centres undefined) | 1.8
COC(=O)CCCCCCCC(=O)Nc1cc(C)on1 | -0.52
COc1ccc2c3c(cccc13)C(=O)CC2 | 4.2*
SMILES | Dicer processing
CC(C)Cn1c(=O)oc2ccccc21 | -0.3
O=S(=O)(c1ccc(-c2cn3ccccc3n2)cc1)N1CCOCC1 | 0.9
CCOC(=O)c1oc2cc(O)ccc2c(=O)c1-c1ccc2c(c1)OCCO2 | 2.6
COC(=O)C1=C(C)NC2=C(C(=O)CC(C)(C)C2)C1c1cccc(F)c1 (centres undefined) | -0.96
CC(C)c1ccc(NC(=O)NC(=O)c2ncon2)cc1 | -0.87
COc1ccc(-c2c3c(nc4c2c(=O)n(C)c(=O)n4C)-c2ccccc2CC3)c(Cl)c1OC | 0.96
CC1=CCC2C(=O)N(c3ccccc3O)C(=O)C2C1 (centres undefined) | -0.99
